Experimental data reported in ChEMBL document CHEMBL3988442, “University of Dundee, Small-Polar-MMV Screening Library” (2021).
About 13,000 (27%) of roughly 48,000 compounds showed an effect of 50% or more. The list shows a part of the results.

What follows are compounds tested on Wolbachia pipientis (assay: Anti-Wolbachia Cell-Based Screen). Details: 5 µM.
Format: functional
Set-up: scale not given: in the data most compounds retested in dose-response had high values

| Compound | Percent Effect |
| --- | --- |
| CCN1CCN(C(=O)c2[nH]c3ccccc3c2Cl)[C@H]2CS(=O)(=O)C[C@H]21 | 2.793% |
| CN1CCc2[nH]nc(C(=O)N3CCCC4(CN(C)C(=O)O4)C3)c2C1 (stereo unspecified) | 0.3528% |
| Cn1cc(-c2ccnc(NCC3CC3)n2)cn1 | -5.433% |
| CN(CC1(O)CCN(c2ccnc3ccncc23)CC1)C(=O)CCN | 110.4% |
| CC(C)(C(=O)NCCCC(N)=O)c1cccc(Br)c1 | 6.793% |
| N#CCCN(CCC#N)C(=O)c1ccc(COc2ccccc2C#N)o1 | -1.523% |
| Cc1nc(N2CCC(C(O)c3nccn3C)CC2)c2c(C)noc2n1 (stereo unspecified) | 0.7849% |
| CS(=O)(=O)N1C[C@H]2CCC[C@@]2(COCC2CCOCC2)C1 | -10.38% |
| O=C(NCc1nnc2n1CCC2)c1ccc(C2CCCO2)s1 (stereo unspecified) | 92.93% |
| O=C(CCc1nc2cccnc2[nH]1)NCc1cccnc1 | 5.887% |
| CNC(=O)Cc1nc(CNc2ccc(SC)c(F)c2)cs1 | 0.08952% |
| CC[C@H]1CN(C(=O)c2cccnc2)CC[C@H]1CC(=O)NC1CC1 | 4.498% |
| COCCC(=O)N1CCC(c2ncncc2-c2ccnc(N)c2)C1 (stereo unspecified) | 107.7% |
| O=c1[nH]c2ccccc2cc1CN(Cc1ccccn1)CC1CCCO1 (stereo unspecified) | 7.522% |
| CCc1nc(NC2CCCN(C(=O)C3CC3)C2)c2cnn(C)c2n1 (stereo unspecified) | 100.4% |
| c1ncc2c(n1)CN(Cc1cn3ccsc3n1)CC2 | -19.58% |
| COCC(=O)N1CC[C@@H]2O[C@@H](COCC3CCOCC3)CC[C@@H]21 | -13.21% |
| CC(C)COC1CC2(CCN(Cc3nccn3C)CC2)C1.O=C(O)C(F)(F)F | -0.08907% |
| COCCn1cnnc1CCn1ccnc1-c1ccccc1Cl | -5.954% |
| O=C(c1nc(Cc2c[nH]c3ccccc23)no1)N1CCOCC1 | 109.7% |
| CCc1nc(C2CCCN2C(=O)CCNS(C)(=O)=O)no1 (stereo unspecified) | 1.725% |
| Cc1ccc2cc(CNCCCN3CCOCC3)c(=O)[nH]c2c1 | -6.489% |

| Compound | Percent Effect |
| --- | --- |
| COC1COC2(CCN(CC3CCOCC3)CC2)C1.O=C(O)C(F)(F)F (stereo unspecified) | 105.7% |
| O=C(O)C(F)(F)F.O=C(O)C(F)(F)F.O=C(c1ccncc1)N1CCCn2c(CN3CCCC3)nnc2C1 | -6.384% |
| CC(C)Oc1ccccc1CNC(=O)N1CCC(n2cncn2)CC1 | 15.2% |
| Cc1cc(=O)n2nc(Oc3cc(Cl)cc(Cl)c3)sc2n1 | 108.5% |
| CCn1cc(CNCC(c2ccc(C)s2)N2CCOCC2)cn1 (stereo unspecified) | 13.07% |
| CC(c1ccc(Cl)cc1)N1CCN(CCNS(C)(=O)=O)CC1 (stereo unspecified) | -1.965% |
| COc1cccc(CNc2nc(C)cc(C)n2)c1OC | 34.66% |
| Cc1ncc(C(=O)N2CC[C@@]3(O)CCN(C(=O)N(C)C)C[C@H]3C2)cn1 | -6.772% |
| O=C1CC(NCc2cnc(-c3cccs3)nc2)CN1c1ccccc1 (stereo unspecified) | 9.928% |
| Cc1ccoc1-c1nnc(CNCC2CCCN2c2cccnn2)o1 (stereo unspecified) | 10.61% |
| CCOC(=O)NC1CCCN(c2cncc(Br)c2)C1 (stereo unspecified) | -1.321% |
| O=C(Cc1ccc(F)cc1)NCC1CCN(Cc2ccsc2)CC1 | 152.7% |
| CC(C)N1CCC2(CC1)CN(C)C(=O)C[C@H]2C(F)(F)F | -3.989% |
| CCc1ncc(C(=O)N(C)CCc2nc3cc(OC)ccc3[nH]2)cn1 | 4.765% |
| Cn1cccc1C(=O)N1CC[C@@H]2[C@@H]1CC(=O)N2CC1CCOCC1 | -5.807% |
| CNc1nc(CNC(=O)Nc2cccc(-c3nnco3)c2)cs1 | -5.762% |
| Cn1cnc(S(=O)(=O)N2CCCC2)c1Cl | -6.345% |
| CS(=O)(=O)N1CCO[C@@H]2CN(C(=O)C3CCOC3)CC[C@@H]2C1 (stereo partly specified) | 99.33% |
| Cn1cc(-c2cc(C(F)(F)F)n(CCCN)n2)cn1 | 106% |
| Cc1cnn(CC2CN(Cc3cccc(C(=O)N(C)C)c3)CCO2)c1 (stereo unspecified) | 5.735% |
| O=C(CC1CC1)N1CCC2(CC1)CN(Cc1cccnc1)C(=O)CO2.O=C(O)C(F)(F)F | 85.91% |
| CC(C#N)CN(C)C(=O)c1cn(-c2ccc(Br)cc2)cn1 (stereo unspecified) | 17.58% |

| Compound | Percent Effect |
| --- | --- |
| Cc1ncc(S(=O)(=O)Nc2ccnn2C(C)C)[nH]1 | -21.74% |
| CNC(=O)CN1CCOC(c2cccc(N)n2)C1 (stereo unspecified) | 126.4% |
| Cc1noc(C)c1CNc1c(N2CCCC2)cccc1N1CCCC1 | 3.451% |
| O=C1CC[C@H]2CN(C3CCOCC3)CC[C@H]2N1CCC1=CCCCC1 | 14.62% |
| COCCN(C)CCN1CC2(CCN(C(=O)C3CCOC3)CC2)OC1=O (stereo unspecified) | -2.366% |
| CCN(CC)CCn1cnc(-c2ccccc2)c1-c1ncc[nH]1 | -14.65% |
| COc1ccc(CNC(C)c2cnc3cc(C)nn3c2C)cc1 (stereo unspecified) | 8.81% |
| c1cc(CN2CCCn3nnc(COCC4CC4)c3C2)ccn1 | -2.908% |
| COc1ccccc1OC1CCN(C(=O)c2cnc(C)cc2C)CC1 | -3.522% |
| Cc1cccc(NC(=O)CNC(=O)Cn2ncc(Cl)c(Cl)c2=O)c1C | -3.817% |
| COc1cccc(OCCN2CC[C@@](O)(C3CCOCC3)[C@H](C)C2)c1 | 98.26% |
| O=C(NCC1(O)CCSC1)c1ccoc1 (stereo unspecified) | 12.35% |
| Cc1sc(NC(=O)CN2CCCC(c3ncc[nH]3)C2)c(C)c1C (stereo unspecified) | 13.59% |
| COc1cc(C)cc(C(C(=O)O)N(C)CCN2CCCC2)c1OC (stereo unspecified) | -1.945% |
| COc1cccc(CN2CCCCC2c2n[nH]cc2-c2cc(C)no2)c1.Cl (stereo unspecified) | 78.4% |
| COc1cccc(Cn2ncc(N(C)CCc3ccccc3)cc2=O)c1 | -17.12% |
| Cc1ccnc(NC(=O)c2c(C)oc(C)c2C)c1 | 13.28% |
| O=C(c1ccc(=O)[nH]c1)N1CCC(Oc2cccc(C(F)(F)F)c2)CC1 | -22.64% |
| COCc1cc(N(C)Cc2c(C)nn(C)c2C)n2nccc2n1 | 12.12% |
| CC(C)CN1C[C@@H]2OCC(=O)N(Cc3nccn3C)[C@@H]2C1 | 0.1712% |
| Cc1ccc(C)c(OC(C)C(=O)Nc2cccnc2)c1 (stereo unspecified) | -35.64% |
| CC(C)(C)SCCN1CC(=O)N2CC[C@@H](O)C[C@H]2C1=O | 105.3% |

| Compound | Percent Effect |
| --- | --- |
| COc1cc(CN)c(OC)c2c1OCO2.Cl | -2.392% |
| Cn1cc(CCNC(=O)NCc2nnc3n2CCC3)cn1 | -8.052% |
| COc1ccc(/C=C/CN2CCCC3(C2)CN(C)C(=O)O3)cc1 (stereo unspecified) | -36.85% |
| CCc1c(C)nc2n(c1=O)CC(C(=O)Nc1sccc1C(=O)OC)CS2 (stereo unspecified) | 119.9% |
| CCN(CC(=O)N(C)C)C(=O)C(C)(C)c1ccc2c(c1)OCCO2 | -3.526% |
| CC(=O)Nc1ccc(C(=O)N2CCOc3nc(C)ccc32)cc1 | -10.66% |
| CCc1nnc(NC(=O)N(CCOC)Cc2ccc(C)o2)s1 | -17.47% |
| Cc1noc(C)c1CN1CCc2ncc(CN(C)C)n2CC1.O=C(O)C(F)(F)F.O=C(O)C(F)(F)F | -8.609% |
| COc1ccccc1N1CCN(C(=O)c2ccoc2)CC1 | 4.438% |
| O=C(COCC1CC1)N1CCCC(n2cncn2)C1 (stereo unspecified) | 10.78% |
| CC(C)N1[C@H](CN2CCCC2)C[C@@H]2CN(Cc3cnn(C)c3)CC[C@@H]21 | 1.544% |
| O=C(NC[C@]1(O)CCN(Cc2ccsc2)C[C@H]1O)c1c[nH]cn1 | 99.16% |
| COC(=O)c1cccc(C(=O)N2CCN(c3ccc(OC)cc3)CC2)n1 | 142.3% |
| N#Cc1ccc(N2CCC(c3nc(C(F)(F)F)c[nH]3)CC2)nc1 | -13.67% |
| CC(C)c1nc(CN(C)C2CCN(CCc3ccncc3)C2)no1 (stereo unspecified) | 78.23% |
| COc1cc(C2(C(=O)N3CCCC(n4cncn4)C3)CC2)ccc1C (stereo unspecified) | 127.9% |
| CCCc1noc(CCC(=O)N2CCCC(n3ccnc3C)C2)n1 (stereo unspecified) | 4.516% |
| O=C1CC(C(=O)Nc2nnc(-c3ccccn3)[nH]2)c2ccccc2N1 (stereo unspecified) | -11.02% |
| Cn1ncnc1-c1ccnc(NCc2ccccn2)n1 | -1.94% |
| CN(C)CC(O)Cn1cc(NCc2ccc(Br)cc2)cn1 (stereo unspecified) | 110.4% |
| CN1CCS(=O)(=O)[C@@H]2CCN(C(=O)CC(C)(C)C)CC[C@@H]21.O=C(O)C(F)(F)F | 96.97% |
| Cc1cncc(C2CCCN(C(=O)c3c[nH]c(=O)[nH]c3=O)C2)n1 (stereo unspecified) | -6.344% |

| Compound | Percent Effect |
| --- | --- |
| O=C(c1cn(-c2ccc(F)cc2)nn1)N1CCCC(n2cccn2)C1 (stereo unspecified) | 123% |
| CC1=C(CCN2CC[C@@H](N3CCC(O)CC3)[C@H](O)C2)C(C)(C)CCC1 | -3.551% |
| CN(CCC(F)(F)F)C(=O)[C@H]1CSCN1C(=O)OC(C)(C)C | -7.919% |
| NC(=O)CN(CC(=O)NCCc1c(F)cccc1F)C1CCCC1 | 11.15% |
| O=C(NCCNS(=O)(=O)c1ccc2c(c1)CCCC2)c1ccoc1 | 1.057% |
| Cc1nc(CN2CCCC(N(C)Cc3c(C)noc3C)C2)no1 (stereo unspecified) | 5.065% |
| CC(=O)NC(c1cc(F)ccc1F)C1CC1 (stereo unspecified) | 0.9467% |
| CCNC(=O)N1CC[C@H]2CC(=O)N(CCN3CCNC3=O)CC[C@H]2C1 | 12.62% |
| COCCCN1C(=O)CC[C@H]2CN(c3ccc(C(N)=O)cn3)CC[C@H]21 | -7.977% |
| NC(=O)Cn1ccnc1C1CCCN(Cc2cccc(Cl)c2F)C1 (stereo unspecified) | -13.72% |
| O=C(CSC1CCc2ccccc2NC1=O)NCCc1ccco1 (stereo unspecified) | 9.555% |
| O=C(Cc1ccccc1C(F)(F)F)N1CCC2(CC1)[C@H](O)C[C@@H]2O | 113.5% |
| Cc1ccc(CNC2(Cc3cc(CC(C)C)on3)COC2)o1 | 0.7021% |
| O=C(C1CCOCC1)N1CCOCC(Cc2ncccn2)C1 (stereo unspecified) | 97.13% |
| CC(C)CCN1C[C@H]2C[C@H](C(=O)N3CCCC3)[C@@H](C1)O2.O=C(O)C(F)(F)F | 103.2% |
| Cc1nccn1C1CCCN(C(=O)c2cccc(-n3cccc3)c2)C1 (stereo unspecified) | 98.3% |
| CC(C)NC(=O)N1CCC2(CC1)CN(C(=O)NC(C)C)CCO2 | 117% |
| CNC(=O)CN([C@H]1C[C@H]2CCOC[C@H]2C1)S(=O)(=O)c1ccccc1 | 119.6% |
